Results: PubChem BioAssay (NCATS)
Records with an inconclusive call do not appear. Where a call stands in place of a potency, no number is given. The source made the active and inactive calls. The call rests on the fitted dose curve; in most records, active means well fitted curve in the direction sought with a large enough effect; inconclusive means small, poorly fitted or top-dose-only effect, or another doubt; inactive means no such curve, though single readings can be large; an effect the other way counts as inactive or inconclusive.

Columns and labels:
[1] = qHTS of pediatric cancer cell lines to identify multiple opportunities for drug repurposing: Primary screen for SK-N-SH cells (AID 1347098);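 further: DMSO served as neutral control and bortezomib at 2.3 µM as positive control; nearly all actives have a fitted effect of over 65% in size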
In short: (§1)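 Cells (500-1,000/well) rested 5 h, then received compounds for 48 h; metabolically active cells were measured by CellTiter-Glo luminescence. Final concentrations spanned up to 46 µM (MIPE, 11-point) or 0.59 nM-46 µM (NPC, 8-point) in primary screens, 11-point in follow-ups.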

[2] = qHTS of pediatric cancer cell lines to identify multiple opportunities for drug repurposing: Primary screen for NB1643 cells (AID 1347099); further: nearly all actives have a fitted effect of over 50% in size
In short: (§2)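 Plated cells (500-1,000 per well, growth media) were allowed to settle for 5 hours, treated with compound dilutions for 48 hours, then lysed with CellTiter-Glo for 15 min at room temperature before luminescence reading.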

[3] = qHTS of pediatric cancer cell lines to identify multiple opportunities for drug repurposing: Primary screen for LAN-5 cells (AID 1347100); further: potency means the concentration at half of the fitted maximal effect
In short: as §1

[4] = qHTS of pediatric cancer cell lines to identify multiple opportunities for drug repurposing: Primary screen for BT-12 cells (AID 1347101); further: nearly all actives have a fitted effect of over 25% in size
In short: as §1

[5] = qHTS of pediatric cancer cell lines to identify multiple opportunities for drug repurposing: Primary screen for Rh18 cells (AID 1347102); further: nearly all actives have a fitted effect of over 65% in size
In short: as §1

[6] = qHTS of pediatric cancer cell lines to identify multiple opportunities for drug repurposing: Primary screen for OHS-50 cells (AID 1347103); further: nearly all actives have a fitted effect of over 40% in size
In short: as §1

[7] = qHTS of pediatric cancer cell lines to identify multiple opportunities for drug repurposing: Primary screen for RD cells (AID 1347104); further: nearly all actives have a fitted effect of over 55% in size
In short: as §2

[8] = qHTS of pediatric cancer cell lines to identify multiple opportunities for drug repurposing: Primary screen for MG 63 (6-TG R) cells (AID 1347105); further: nearly all actives have a fitted effect of over 50% in size
In short: as §2

[9] = qHTS of pediatric cancer cell lines to identify multiple opportunities for drug repurposing: Primary screen for control Hh wild type fibroblast cells (AID 1347106);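 further: series mostly up to about 46 µM; a drop in luminescence marks cytotoxicity and a rise apparent proliferation; nearly all actives have a fitted effect of over 55% in size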
In short: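 Cells (500-1,000/well) in growth media were settled 5 h at 37 degrees C, then given compounds for 48 h. Viability was read as CellTiter-Glo luminescence. Primary runs used MIPE at 11 points (0.78 nM-46 µM) and NPC at 8 points (0.59 nM-46 µM); follow-ups used 11 points.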

[10] = qHTS of pediatric cancer cell lines to identify multiple opportunities for drug repurposing: Primary screen for Rh30 cells (AID 1347107); further: series mostly up to about 46 µM; nearly all actives have a fitted effect of over 75% in size
In short: as §1

[11] = qHTS of pediatric cancer cell lines to identify multiple opportunities for drug repurposing: Primary screen for Rh41 cells (AID 1347108);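 further: series mostly up to about 46 µM; luminescence drop marks cytotoxic hits; nearly all actives have a fitted effect of over 70% in size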
In short: as §2

[12] = qHTS of pediatric cancer cell lines to identify multiple opportunities for drug repurposing: Confirmatory screen for A673 cells (AID 1347110);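 further: cells exposed to compound for 48 h before the viability read; nearly all actives have a fitted effect of over 65% in size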; further: potency means the concentration at half of the fitted maximal effect
In short: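 Viability was read as ATP luminescence (CellTiter-Glo) after 48 h of compound exposure at 37 C in A673 cells seeded at 500-1,000/well. Titrations reached 46 uM final, with 11 points in the confirmatory screen. Concentration-response curves were fitted directly.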

[13] = qHTS of pediatric cancer cell lines to identify multiple opportunities for drug repurposing: Confirmatory screen for BT-12 cells (AID 1347112); further: nearly all actives have a fitted effect of over 55% in size
In short: as §1

[14] = qHTS of pediatric cancer cell lines to identify multiple opportunities for drug repurposing: Confirmatory screen for LAN-5 cells (AID 1347113); further: nearly all actives have a fitted effect of over 65% in size
In short: as §1

[15] = qHTS of pediatric cancer cell lines to identify multiple opportunities for drug repurposing: Confirmatory screen for DAOY cells (AID 1347114); further: nearly all actives have a fitted effect of over 65% in size
In short: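 Viability measured as metabolically active cells via CellTiter-Glo luminescence following 48 hours of compound exposure, 11-point dilutions in confirmatory testing. 500-1,000 cells/well plated 5 hours before dosing; controls were DMSO and 2.3 µM bortezomib.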

[16] = qHTS of pediatric cancer cell lines to identify multiple opportunities for drug repurposing: Confirmatory screen for BT-37 cells (AID 1347117); further: nearly all actives have a fitted effect of over 55% in size
In short: as §1

[17] = qHTS of pediatric cancer cell lines to identify multiple opportunities for drug repurposing: Confirmatory screen for MG 63 (6-TG R) cells (AID 1347119); further: nearly all actives have a fitted effect of over 55% in size
In short: as §1

[18] = qHTS of pediatric cancer cell lines to identify multiple opportunities for drug repurposing: Confirmatory screen for NB-EBc1 cells (AID 1347115);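 further: cells exposed to compound for 48 h before the viability read; nearly all actives have a fitted effect of over 45% in size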
In short: as §1

Cc1nc([N+](=O)[O-])cn1-c1ccc([N+](=O)[O-])cc1
Potency [1]: inactive
Potency [2]: inactive
Potency [3]: inactive
Potency [4]: inactive
Potency [5]: inactive
Potency [6]: inactive
Potency [7]: inactive
Potency [8]: inactive
Potency [9]: inactive
Potency [10]: inactive
Potency [11]: inactive

O=C(O)[C@H](O)[C@@H](O)[C@H](O[C@@H]1O[C@H](CO)[C@H](O)[C@H](O)[C@H]1O)[C@H](O)CO
Potency [1]: inactive
Potency [2]: inactive
Potency [3]: inactive
Potency [4]: inactive
Potency [5]: inactive
Potency [6]: inactive
Potency [7]: inactive
Potency [8]: inactive
Potency [9]: inactive
Potency [10]: inactive
Potency [11]: inactive

CCOC(=O)NNc1nncc2ccccc12
Potency [1]: inactive
Potency [2]: inactive
Potency [3]: inactive
Potency [4]: inactive
Potency [5]: inactive
Potency [6]: inactive
Potency [7]: inactive
Potency [8]: inactive
Potency [9]: inactive
Potency [10]: inactive
Potency [11]: inactive

CCCc1c2oc(C(=O)O)cc(=O)c2cc2c(=O)cc(C(=O)O)n(CC)c12
Potency [1]: inactive
Potency [2]: inactive
Potency [3]: inactive
Potency [4]: inactive
Potency [5]: inactive
Potency [6]: inactive
Potency [7]: inactive
Potency [8]: inactive
Potency [9]: inactive
Potency [10]: inactive
Potency [11]: inactive

N#Cc1cc(NC(=O)C(=O)O)c(Cl)c(NC(=O)C(=O)O)c1
Potency [1]: inactive
Potency [2]: inactive
Potency [3]: inactive
Potency [4]: inactive
Potency [5]: inactive
Potency [6]: inactive
Potency [7]: inactive
Potency [8]: inactive
Potency [9]: inactive
Potency [10]: inactive
Potency [11]: inactive

CSc1ccc(/C=C2/C(C)=C(CC(=O)O)c3cc(F)ccc32)cc1
Potency [1]: inactive
Potency [2]: inactive
Potency [3]: inactive
Potency [4]: inactive
Potency [5]: inactive
Potency [6]: inactive
Potency [7]: inactive
Potency [8]: inactive
Potency [9]: inactive
Potency [10]: inactive
Potency [11]: inactive

CNC[C@H](O)[C@@H](O)[C@H](O)[C@H](O)CO
Potency [1]: inactive
Potency [2]: inactive
Potency [3]: inactive
Potency [4]: inactive
Potency [5]: inactive
Potency [6]: inactive
Potency [7]: inactive
Potency [8]: inactive
Potency [9]: inactive
Potency [10]: inactive
Potency [11]: inactive

CC(=O)O[C@@H]1CC2C3CCc4cc(OC(=O)c5ccccc5)ccc4C3CCC2(C)[C@H]1OC(C)=O (stereo not given in full)
Potency [1]: inactive
Potency [2]: inactive
Potency [3]: inactive
Potency [4]: inactive
Potency [5]: inactive
Potency [6]: inactive
Potency [7]: inactive
Potency [8]: inactive
Potency [10]: inactive

CNC(=O)c1cnn(-c2nc(N)c3ncn([C@@H]4O[C@H](CO)[C@@H](O)[C@H]4O)c3n2)c1
Potency [1]: inactive
Potency [2]: inactive
Potency [3]: inactive
Potency [4]: inactive
Potency [5]: inactive
Potency [6]: inactive
Potency [7]: inactive
Potency [8]: inactive
Potency [9]: inactive
Potency [10]: inactive
Potency [11]: inactive

CCOC(=O)O[C@]1(C(=O)OCCl)CC[C@H]2[C@@H]3CCC4=CC(=O)C=C[C@]4(C)[C@H]3[C@@H](O)C[C@@]21C
Potency [1]: inactive
Potency [2]: inactive
Potency [3]: inactive
Potency [4]: inactive
Potency [5]: inactive
Potency [6]: inactive
Potency [7]: inactive
Potency [8]: inactive
Potency [9]: inactive
Potency [10]: inactive
Potency [11]: inactive
Potency [12]: inactive
Potency [13]: inactive
Potency [14]: inactive
Potency [15]: inactive
Potency [16]: inactive
Potency [17]: inactive

CN(C)CCN(Cc1ccsc1)c1ccccn1
Potency [1]: inactive
Potency [2]: inactive
Potency [3]: 1 nM (active)
Potency [4]: inactive
Potency [5]: inactive
Potency [6]: inactive
Potency [7]: inactive
Potency [8]: inactive
Potency [9]: inactive
Potency [10]: inactive
Potency [11]: inactive
Potency [12]: inactive
Potency [13]: inactive
Potency [14]: inactive
Potency [15]: inactive
Potency [18]: inactive
Potency [16]: inactive
Potency [17]: inactive

COC(=O)c1cc(Cl)c(NC(C)=O)cc1OC
Potency [1]: inactive
Potency [2]: inactive
Potency [3]: inactive
Potency [4]: inactive
Potency [5]: inactive
Potency [6]: inactive
Potency [7]: inactive
Potency [8]: inactive
Potency [9]: inactive
Potency [10]: inactive
Potency [11]: inactive

NS(=O)(=O)c1cc2c(cc1Cl)CN(C1CCCCC1)C2=O
Potency [1]: inactive
Potency [2]: inactive
Potency [3]: inactive
Potency [4]: inactive
Potency [5]: inactive
Potency [6]: inactive
Potency [7]: inactive
Potency [8]: inactive
Potency [9]: inactive
Potency [10]: inactive
Potency [11]: inactive

COc1ccccc1OCC1CNC(=O)O1 (stereo not given)
Potency [1]: inactive
Potency [2]: inactive
Potency [3]: inactive
Potency [4]: inactive
Potency [5]: inactive
Potency [6]: inactive
Potency [7]: inactive
Potency [8]: inactive
Potency [9]: inactive
Potency [10]: inactive
Potency [11]: inactive

CC(=O)N(CC(O)CO)c1c(I)c(C(=O)NCCO)c(I)c(C(=O)NCC(O)CO)c1I (stereo not given)
Potency [1]: inactive
Potency [2]: inactive
Potency [3]: inactive
Potency [4]: inactive
Potency [5]: inactive
Potency [6]: inactive
Potency [7]: inactive
Potency [8]: inactive
Potency [9]: inactive
Potency [10]: inactive
Potency [11]: inactive

Cc1ccc(C(=O)C(=O)O)cc1C
Potency [1]: inactive
Potency [2]: inactive
Potency [3]: inactive
Potency [4]: inactive
Potency [5]: inactive
Potency [6]: inactive
Potency [7]: inactive
Potency [8]: inactive
Potency [9]: inactive
Potency [10]: inactive
Potency [11]: inactive

CCO[C@H](Cc1ccc(OCCc2ccc(OS(C)(=O)=O)cc2)cc1)C(=O)O
Potency [1]: inactive
Potency [2]: inactive
Potency [3]: inactive
Potency [4]: inactive
Potency [5]: inactive
Potency [6]: inactive
Potency [7]: inactive
Potency [8]: inactive
Potency [9]: inactive
Potency [10]: inactive
Potency [11]: inactive

CCCCC(CC)CNC(=O)CC(C)OC(=O)CCC(=O)O (stereo not given)
Potency [1]: inactive
Potency [2]: inactive
Potency [3]: inactive
Potency [4]: inactive
Potency [5]: inactive
Potency [6]: inactive
Potency [7]: inactive
Potency [8]: inactive
Potency [9]: inactive
Potency [10]: inactive
Potency [12]: 2610 nM (active)
Potency [13]: inactive
Potency [15]: inactive
Potency [18]: inactive
Potency [16]: inactive
Potency [17]: inactive

Nc1c[n+](N2CCOCC2)no1
Potency [1]: inactive
Potency [2]: inactive
Potency [3]: inactive
Potency [4]: inactive
Potency [5]: inactive
Potency [6]: inactive
Potency [7]: inactive
Potency [8]: inactive
Potency [9]: inactive
Potency [10]: inactive
Potency [11]: inactive
